# According to PubChem BioAssay (NCI):
# Several values for one entry are separate records, joined by “and”; a condition that tells them apart may be missing. Equal entries are not always repeated. The panel holds about 83,000 compounds, 20% with a hit somewhere; the sample as a whole holds those more often.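 Single-concentration screen, 48 h exposure, 96-well plates. Endpoint: percent growth. Below 10 = active.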 Activity calls are given as the source filed them.
# Columns and labels:
# Assay in all cases: NCI-60 one-dose screen, 48 h (100 = growth as untreated, 0 = no growth, -100 = all killed)
# Details in all cases: 10 µM unless noted
# T-47D breast = tested on: T-47D breast
# BT-549 breast = tested on: BT-549 breast
# MDA-MB-435 melanoma = tested on: MDA-MB-435 melanoma
# SW-620 colon = tested on: SW-620 colon
# MCF7 breast = tested on: MCF7 breast
# HCT-116 colon = tested on: HCT-116 colon
# HCC-2998 colon = tested on: HCC-2998 colon
# KM12 colon = tested on: KM12 colon
Structure (SMILES),growth (T-47D breast),growth (BT-549 breast),growth (MDA-MB-435 melanoma),growth (SW-620 colon),growth (MCF7 breast),growth (HCT-116 colon),growth (HCC-2998 colon),growth (KM12 colon)
CCN(CC)CCOc1ccc2c(c1)C(=O)c1cc(OCCN(CC)CC)ccc1-2,111% (inactive) and 131% (inactive),96% (inactive) and 76.3% (inactive),73.4% (inactive) and 67% (inactive),34.5% (inactive) and 26.1% (inactive),30.1% (inactive) and 7.03% (active),44.2% (inactive) and 13.2% (inactive),77.9% (inactive) and 56.5% (inactive),54.8% (inactive) and 40.4% (inactive)
NC(=O)NO,107% (inactive) and 46.6% (inactive),110% (inactive) and 41.5% (inactive),98.5% (inactive) and 74.4% (inactive),105% (inactive) and 78.4% (inactive),96.9% (inactive) and 65.2% (inactive),109% (inactive) and 67.6% (inactive),111% (inactive) and 73.1% (inactive),100% (inactive) and 67.8% (inactive)
Cc1cc(N=Nc2ccc(C)c(N=Nc3cc(C)c(N)cc3N)c2)c(N)cc1N,77.5% (inactive) and 82.6% (inactive),94.2% (inactive),100% (inactive) and 12% (inactive),94.8% (inactive) and 48.4% (inactive),66.9% (inactive) and 19.4% (inactive),84.3% (inactive) and 58.3% (inactive),105% (inactive) and 91% (inactive),90.6% (inactive) and 39.6% (inactive)
CC1(C)[C@@H](OC(=O)CCC(=O)O)CC[C@]2(C)[C@H]3C(=O)C=C4[C@@H]5C[C@@](C)(C(=O)O)CC[C@]5(C)CC[C@@]4(C)[C@]3(C)CC[C@@H]12,90.6% (inactive) and 2.63% (active),99.7% (inactive) and -32.4% (active),98.8% (inactive) and -47.7% (active),109% (inactive) and -37.2% (active),91.2% (inactive) and 6.18% (active),95.4% (inactive) and -58.8% (active),103% (inactive) and -71.7% (active),97% (inactive) and -73.1% (active)
Cc1ccc(-c2noc(CC(=O)c3ccc([N+](=O)[O-])cc3)n2)cc1,87.8% (inactive),103% (inactive),98.1% (inactive),102% (inactive),98.2% (inactive),98.7% (inactive),103% (inactive),98% (inactive)
NC(=O)c1ccccc1OCC(O)CO (centres undefined),130% (inactive),109% (inactive),90% (inactive),101% (inactive),94.1% (inactive),112% (inactive),114% (inactive),115% (inactive)
CCN(CC)C(=S)SSC(=S)N(CC)CC,79.4% (inactive) and 87.3% (inactive),90.6% (inactive) and 90.3% (inactive),83.3% (inactive) and 106% (inactive),77.2% (inactive) and 109% (inactive),71.4% (inactive) and 95.9% (inactive),58.6% (inactive) and 93.8% (inactive),91.9% (inactive) and 102% (inactive),88.8% (inactive) and 97.5% (inactive)
COc1ccc2cc3[n+](cc2c1OC)CCc1cc2c(cc1-3)OCO2,38.2% (inactive) and 47.4% (inactive),28.8% (inactive) and 32.3% (inactive),59% (inactive) and 66.2% (inactive),79.3% (inactive) and 92.3% (inactive),61.9% (inactive) and 76.9% (inactive),68.5% (inactive) and 89.6% (inactive),56% (inactive) and 96.8% (inactive),40.7% (inactive) and 30.1% (inactive)
COc1ccc2nc(Cl)cc(C)c2c1,98.5% (inactive) and 128% (inactive),130% (inactive) and 92% (inactive),93.6% (inactive) and 96.1% (inactive),102% (inactive) and 122% (inactive),92.1% (inactive) and 111% (inactive),107% (inactive) and 89.6% (inactive),108% (inactive) and 96.1% (inactive),99.3% (inactive) and 124% (inactive)
COc1cc(-c2nccc3cc4c(cc23)OCO4)cc(OC)c1OC,27.6% (inactive) and 31.9% (inactive),56.8% (inactive),-14.5% (active) and -22.9% (active),16.7% (inactive) and 17.5% (inactive),20.9% (inactive) and 16.7% (inactive),18.7% (inactive) and 25.3% (inactive),59.8% (inactive) and 48.4% (inactive),32.3% (inactive) and 25% (inactive)
c1ccc(NCc2ccc3c(c2)OCO3)cc1,94.3% (inactive) and 110% (inactive),99.4% (inactive) and 85.2% (inactive),111% (inactive) and 98.2% (inactive),102% (inactive) and 101% (inactive),99.7% (inactive) and 102% (inactive),103% (inactive) and 98.3% (inactive),102% (inactive) and 112% (inactive),103% (inactive) and 102% (inactive)
CCOc1ccc(Nc2c3ccccc3nc3ccccc23)cc1,91.5% (inactive) and 13.1% (inactive) and 22.8% (inactive),94.4% (inactive) and 41.6% (inactive) and -3.76% (active),103% (inactive) and 24.5% (inactive) and 30.9% (inactive),92.8% (inactive) and 21% (inactive) and 29.1% (inactive),91.3% (inactive) and 20.1% (inactive) and 8.99% (active),87.6% (inactive) and -13.1% (active) and 13.2% (inactive),39.8% (inactive),99.8% (inactive) and 18% (inactive) and 33.3% (inactive)
CCC(C)C1(C2CCCC2)NC(=O)NC1=O (centres undefined),97.1% (inactive) and 98.3% (inactive),107% (inactive),121% (inactive) and 102% (inactive),112% (inactive) and 98.9% (inactive),99.3% (inactive) and 97.3% (inactive),100% (inactive) and 112% (inactive),103% (inactive) and 102% (inactive),106% (inactive) and 111% (inactive)
CC1=C(/C=C/C(C)=C/C=C/C(C)=C/C(=O)O)C(C)(C)CCC1,63.4% (inactive) and 86.2% (inactive) and 77.1% (inactive),100% (inactive) and 84.9% (inactive) and 99.2% (inactive),92.3% (inactive) and 90.7% (inactive) and 107% (inactive),111% (inactive) and 106% (inactive) and 116% (inactive),68.6% (inactive) and 67.4% (inactive) and 73.2% (inactive),83% (inactive) and 98.7% (inactive) and 89.6% (inactive),108% (inactive) and 111% (inactive) and 105% (inactive),94.7% (inactive) and 105% (inactive) and 102% (inactive)
CC(C)Cc1ccc(C(C)C(=O)NCc2ccc(Cn3c(=O)sn(CCCCl)c3=O)cc2)cc1 (centres undefined),57% (inactive) and -46.4% (active),92.3% (inactive) and -67.8% (active),101% (inactive) and -83.6% (active),87.3% (inactive) and -72.3% (active),57.3% (inactive) and -31.3% (active),92.4% (inactive) and -65.6% (active),95.7% (inactive) and -44.7% (active),95% (inactive) and 4.78% (active)
CCNC(=O)Nc1ccc(-c2nc3c(c(N4CCOC[C@@H]4C)n2)CCN(C2COC2)C3)cc1,-12.4% (active) and -25.3% (active),28.9% (inactive) and -1.93% (active),32.9% (inactive) and 0.798% (active),62.2% (inactive) and 14% (inactive),15.6% (inactive) and 11.8% (inactive),58.9% (inactive) and 28.5% (inactive),50% (inactive),47.5% (inactive) and 17.1% (inactive)
OCc1ccccn1,107% (inactive),103% (inactive),103% (inactive),104% (inactive),95.3% (inactive),104% (inactive),109% (inactive),110% (inactive)
COc1c(/C(C)=N/N=c2sc(C(C)=O)nn2-c2ccc(Cl)cc2)c(Oc2ccccc2)c(OC)c2occc12,98.7% (inactive) and 76.5% (inactive),115% (inactive) and 103% (inactive),103% (inactive) and 104% (inactive),102% (inactive) and 92.8% (inactive),99.9% (inactive) and 88.3% (inactive),96.4% (inactive) and 77.8% (inactive),107% (inactive) and 110% (inactive),93.7% (inactive) and 96.5% (inactive)
